# Publication PMC7862700, “An all-to-all approach to the identification of sequence-specific readers for epigenetic DNA modifications on cytosine”
# Assays:
# Assay in all cases: DAPPL (digital affinity profiling via proximity ligation, sequencing); 10 mM Tris-HCl pH 7.5, 50 mM NaCl, 1 mM DTT, 4% glycerol, room temperature, 30 min; GST-TFs on glutathione beads, 16-mer random dsDNA library, 0.1% formaldehyde crosslink after washing; high values mean tight binding
# [1] = biological target: T1, FLI1 (Homo sapiens, UniProt Q01543 1-452); settings: protein: recombinant; tags: N-terminal GST; dsDNA, one strand shown
# T1 sequence: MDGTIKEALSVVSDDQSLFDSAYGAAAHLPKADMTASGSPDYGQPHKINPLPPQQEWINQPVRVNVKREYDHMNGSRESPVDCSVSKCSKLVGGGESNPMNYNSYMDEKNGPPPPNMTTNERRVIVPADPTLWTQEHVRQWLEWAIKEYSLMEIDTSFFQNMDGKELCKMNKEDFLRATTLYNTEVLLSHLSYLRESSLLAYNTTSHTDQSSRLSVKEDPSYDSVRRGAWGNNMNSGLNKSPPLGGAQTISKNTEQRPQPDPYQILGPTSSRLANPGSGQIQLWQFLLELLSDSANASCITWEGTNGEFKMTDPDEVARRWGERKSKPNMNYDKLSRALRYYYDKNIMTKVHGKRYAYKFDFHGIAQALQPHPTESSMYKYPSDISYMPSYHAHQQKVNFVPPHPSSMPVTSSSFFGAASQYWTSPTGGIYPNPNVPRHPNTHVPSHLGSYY
# Summary of the method: (§1)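 After expression in yeast as GST fusions, human transcription factors were bound to glutathione beads, DNA-barcoded and mixed with a tag-only sample. The pools were incubated with 200 nmole of a 16-mer random double-stranded DNA library in Tris/NaCl/DTT/glycerol buffer (30 min, room temperature), washed and crosslinked with 0.1% formaldehyde. Proximity ligation with BsaI/T4 ligase ran for 1 h at 37 °C, before PCR amplification and sequencing on an Illumina NextSeq500. Binding signal is a hexamer's read frequency for a factor divided by its frequency for the tag-only sample.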
# [2] = biological target: T2, ELK1 (Homo sapiens, UniProt P19419 1-428); settings: protein: recombinant; tags: N-terminal GST; dsDNA, one strand shown
# T2 sequence: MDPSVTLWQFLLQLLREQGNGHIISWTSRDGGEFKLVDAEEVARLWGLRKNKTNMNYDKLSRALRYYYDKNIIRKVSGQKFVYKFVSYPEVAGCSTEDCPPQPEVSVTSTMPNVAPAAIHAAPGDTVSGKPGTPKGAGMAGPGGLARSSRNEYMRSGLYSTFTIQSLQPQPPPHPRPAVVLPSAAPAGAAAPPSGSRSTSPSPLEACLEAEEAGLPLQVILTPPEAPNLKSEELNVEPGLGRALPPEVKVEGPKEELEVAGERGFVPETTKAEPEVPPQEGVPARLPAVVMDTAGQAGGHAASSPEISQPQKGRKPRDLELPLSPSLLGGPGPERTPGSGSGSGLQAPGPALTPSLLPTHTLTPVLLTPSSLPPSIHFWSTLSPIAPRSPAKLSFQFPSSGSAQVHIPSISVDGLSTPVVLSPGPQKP
# Summary of the method: as §1
# [3] = biological target: T3, GABPA (Homo sapiens, UniProt Q06546 1-454); settings: protein: recombinant; tags: N-terminal GST; dsDNA, one strand shown
# T3 sequence: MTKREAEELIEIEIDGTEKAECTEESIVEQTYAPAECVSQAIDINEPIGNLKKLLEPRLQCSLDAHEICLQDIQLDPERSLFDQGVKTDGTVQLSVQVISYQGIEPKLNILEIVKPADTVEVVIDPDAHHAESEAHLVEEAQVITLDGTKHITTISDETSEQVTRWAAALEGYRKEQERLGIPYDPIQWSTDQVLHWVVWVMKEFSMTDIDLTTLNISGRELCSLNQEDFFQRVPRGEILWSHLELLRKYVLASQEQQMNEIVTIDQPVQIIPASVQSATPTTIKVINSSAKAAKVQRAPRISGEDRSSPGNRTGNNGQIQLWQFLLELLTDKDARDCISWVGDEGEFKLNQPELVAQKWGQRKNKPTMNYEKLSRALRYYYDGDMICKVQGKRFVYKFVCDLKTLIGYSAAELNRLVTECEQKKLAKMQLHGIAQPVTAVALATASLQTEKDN
# Summary of the method: as §1
# [4] = biological target: T4, ERG (Homo sapiens, UniProt P11308 1-479); settings: protein: recombinant; tags: N-terminal GST; dsDNA, one strand shown
# T4 sequence: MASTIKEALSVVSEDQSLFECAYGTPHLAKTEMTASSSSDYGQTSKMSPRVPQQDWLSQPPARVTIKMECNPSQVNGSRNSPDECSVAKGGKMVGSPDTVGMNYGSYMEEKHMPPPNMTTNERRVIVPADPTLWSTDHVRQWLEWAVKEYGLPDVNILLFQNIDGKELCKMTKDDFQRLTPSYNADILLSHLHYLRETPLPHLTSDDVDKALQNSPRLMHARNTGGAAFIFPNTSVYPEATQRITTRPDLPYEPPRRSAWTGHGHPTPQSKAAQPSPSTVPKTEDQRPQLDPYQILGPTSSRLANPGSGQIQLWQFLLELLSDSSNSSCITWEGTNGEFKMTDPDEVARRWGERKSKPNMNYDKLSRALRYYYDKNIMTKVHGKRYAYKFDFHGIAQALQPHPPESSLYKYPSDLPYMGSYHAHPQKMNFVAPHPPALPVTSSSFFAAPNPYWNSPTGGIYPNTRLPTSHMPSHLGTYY
# Summary of the method: as §1
# [5] = biological target: ELF1 (Homo sapiens, UniProt P32519 1-619); settings: protein: recombinant; tags: N-terminal GST; dsDNA, one strand shown
# Chain of ELF1 (P32519 whole entry): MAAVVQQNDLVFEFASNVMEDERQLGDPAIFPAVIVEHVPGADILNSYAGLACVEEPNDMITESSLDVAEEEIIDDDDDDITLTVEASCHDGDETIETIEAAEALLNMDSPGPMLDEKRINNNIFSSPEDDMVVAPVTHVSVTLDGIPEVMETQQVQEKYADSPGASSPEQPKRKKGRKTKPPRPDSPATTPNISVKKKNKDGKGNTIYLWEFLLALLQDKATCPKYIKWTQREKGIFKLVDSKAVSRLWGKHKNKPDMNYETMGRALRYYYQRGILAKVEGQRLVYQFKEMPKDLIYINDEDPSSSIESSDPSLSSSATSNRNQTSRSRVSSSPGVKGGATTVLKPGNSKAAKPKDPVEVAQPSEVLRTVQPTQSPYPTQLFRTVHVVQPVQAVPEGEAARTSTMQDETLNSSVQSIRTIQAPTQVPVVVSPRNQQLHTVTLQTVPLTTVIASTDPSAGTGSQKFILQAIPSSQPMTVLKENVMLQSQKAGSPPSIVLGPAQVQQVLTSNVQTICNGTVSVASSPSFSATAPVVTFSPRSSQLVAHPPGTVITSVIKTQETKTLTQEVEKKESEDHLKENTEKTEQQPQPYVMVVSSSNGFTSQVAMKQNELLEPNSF
# Summary of the method: as §1
# [6] = biological target: T5, EHF (Homo sapiens, UniProt Q9NZC4 1-300); settings: protein: recombinant; tags: N-terminal GST; dsDNA, one strand shown
# T5 sequence: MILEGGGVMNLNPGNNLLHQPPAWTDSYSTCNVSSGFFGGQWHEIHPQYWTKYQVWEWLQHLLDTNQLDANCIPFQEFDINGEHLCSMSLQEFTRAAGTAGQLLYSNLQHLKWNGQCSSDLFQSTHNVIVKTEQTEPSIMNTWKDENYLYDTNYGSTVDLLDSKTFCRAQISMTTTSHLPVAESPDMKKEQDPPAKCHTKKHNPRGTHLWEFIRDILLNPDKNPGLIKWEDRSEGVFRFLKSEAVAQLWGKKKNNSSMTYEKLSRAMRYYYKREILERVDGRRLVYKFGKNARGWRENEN
# Summary of the method: as §1
# [7] = biological target: SPI1 (Homo sapiens, UniProt P17947 1-270); settings: protein: recombinant; tags: N-terminal GST; dsDNA, one strand shown
# Summary of the method: as §1
# [8] = biological target: SPIB (Homo sapiens, UniProt Q01892 1-262); settings: protein: recombinant; tags: N-terminal GST; dsDNA, one strand shown
# Chain of SPIB (Q01892 whole entry): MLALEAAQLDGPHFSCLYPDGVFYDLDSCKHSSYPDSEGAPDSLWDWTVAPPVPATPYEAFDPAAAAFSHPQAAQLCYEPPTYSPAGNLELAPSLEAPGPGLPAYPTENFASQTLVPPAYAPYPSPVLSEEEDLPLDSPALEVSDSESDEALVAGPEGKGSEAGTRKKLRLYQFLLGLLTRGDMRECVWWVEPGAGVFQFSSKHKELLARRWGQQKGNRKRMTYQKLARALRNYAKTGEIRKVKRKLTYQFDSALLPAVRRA
# Summary of the method: as §1
# [9] = biological target: T6, ELK3 (Homo sapiens, UniProt P41970 1-407); settings: protein: recombinant; tags: N-terminal GST; dsDNA, one strand shown
# T6 sequence: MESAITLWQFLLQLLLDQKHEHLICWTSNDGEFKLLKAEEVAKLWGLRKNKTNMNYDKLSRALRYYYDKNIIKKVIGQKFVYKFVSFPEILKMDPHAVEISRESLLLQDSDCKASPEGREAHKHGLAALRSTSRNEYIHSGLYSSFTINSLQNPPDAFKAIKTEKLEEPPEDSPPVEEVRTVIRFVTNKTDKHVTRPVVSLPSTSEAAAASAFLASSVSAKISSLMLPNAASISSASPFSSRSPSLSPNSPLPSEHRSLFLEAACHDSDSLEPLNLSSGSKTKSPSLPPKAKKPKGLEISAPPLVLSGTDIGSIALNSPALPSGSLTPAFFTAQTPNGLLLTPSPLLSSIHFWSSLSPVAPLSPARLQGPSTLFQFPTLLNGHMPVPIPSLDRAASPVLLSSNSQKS
# Summary of the method: as §1
# [10] = biological target: T7, FEV (Homo sapiens, UniProt Q99581 1-238); settings: protein: recombinant; tags: N-terminal GST; dsDNA, one strand shown
# T7 sequence: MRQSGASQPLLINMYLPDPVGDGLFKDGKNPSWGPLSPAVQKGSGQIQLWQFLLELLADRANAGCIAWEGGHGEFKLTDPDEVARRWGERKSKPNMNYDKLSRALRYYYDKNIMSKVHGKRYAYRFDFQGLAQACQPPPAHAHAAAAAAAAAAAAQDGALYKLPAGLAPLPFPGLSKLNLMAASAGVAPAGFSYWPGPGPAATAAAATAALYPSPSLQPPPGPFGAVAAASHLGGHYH
# Summary of the method: as §1
# [11] = biological target: ETV5 (Homo sapiens, UniProt P41161 1-510); settings: protein: recombinant; tags: N-terminal GST; dsDNA, one strand shown
# Chain of ETV5 (P41161 whole entry): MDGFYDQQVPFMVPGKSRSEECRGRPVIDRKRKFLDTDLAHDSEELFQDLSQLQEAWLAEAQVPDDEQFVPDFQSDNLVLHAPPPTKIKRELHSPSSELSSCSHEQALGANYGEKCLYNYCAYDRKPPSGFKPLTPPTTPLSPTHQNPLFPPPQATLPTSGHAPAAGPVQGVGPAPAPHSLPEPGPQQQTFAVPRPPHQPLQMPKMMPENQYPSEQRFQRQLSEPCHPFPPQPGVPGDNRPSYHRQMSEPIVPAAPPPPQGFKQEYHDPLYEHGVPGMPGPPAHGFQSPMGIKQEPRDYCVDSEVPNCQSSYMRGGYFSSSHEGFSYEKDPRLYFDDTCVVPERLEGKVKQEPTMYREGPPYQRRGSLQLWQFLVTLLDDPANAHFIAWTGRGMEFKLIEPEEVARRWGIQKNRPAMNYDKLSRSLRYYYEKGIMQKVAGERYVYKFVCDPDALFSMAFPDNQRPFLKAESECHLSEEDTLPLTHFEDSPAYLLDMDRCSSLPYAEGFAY
# Summary of the method: as §1
# [12] = biological target: HSF1 (Homo sapiens, UniProt Q00613 1-529); settings: protein: recombinant; tags: N-terminal GST; chain copies: 3; dsDNA, one strand shown
# Chain of HSF1 (Q00613 whole entry): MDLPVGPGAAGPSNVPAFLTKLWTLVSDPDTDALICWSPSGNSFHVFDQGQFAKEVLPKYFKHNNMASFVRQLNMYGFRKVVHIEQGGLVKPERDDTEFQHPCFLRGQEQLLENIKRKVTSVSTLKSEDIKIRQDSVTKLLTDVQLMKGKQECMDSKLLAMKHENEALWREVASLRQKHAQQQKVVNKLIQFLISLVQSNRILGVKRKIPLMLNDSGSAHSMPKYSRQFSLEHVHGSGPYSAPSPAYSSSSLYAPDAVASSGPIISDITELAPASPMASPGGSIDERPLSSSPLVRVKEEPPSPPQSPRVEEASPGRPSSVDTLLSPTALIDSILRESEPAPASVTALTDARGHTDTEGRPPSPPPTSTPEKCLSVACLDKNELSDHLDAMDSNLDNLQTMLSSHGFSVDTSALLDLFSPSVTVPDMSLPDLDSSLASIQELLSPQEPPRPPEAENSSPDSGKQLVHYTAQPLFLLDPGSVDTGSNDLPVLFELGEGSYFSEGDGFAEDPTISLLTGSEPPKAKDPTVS
# Summary of the method: as §1
# [13] = biological target: T8, SPIC (Homo sapiens, UniProt Q8N5J4 1-248); settings: protein: recombinant; tags: N-terminal GST; dsDNA, one strand shown
# T8 sequence: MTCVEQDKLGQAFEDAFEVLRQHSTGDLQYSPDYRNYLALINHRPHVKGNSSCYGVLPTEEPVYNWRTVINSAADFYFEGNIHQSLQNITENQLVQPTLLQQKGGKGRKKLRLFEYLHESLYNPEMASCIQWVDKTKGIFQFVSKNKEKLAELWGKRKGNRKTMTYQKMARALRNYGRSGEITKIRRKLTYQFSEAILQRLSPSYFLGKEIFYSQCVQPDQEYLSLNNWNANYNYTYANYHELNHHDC
# Summary of the method: as §1
# [14] = biological target: ELF4 (Homo sapiens, UniProt Q99607 1-663); settings: protein: recombinant; tags: N-terminal GST; dsDNA, one strand shown
# Chain of ELF4 (Q99607 whole entry): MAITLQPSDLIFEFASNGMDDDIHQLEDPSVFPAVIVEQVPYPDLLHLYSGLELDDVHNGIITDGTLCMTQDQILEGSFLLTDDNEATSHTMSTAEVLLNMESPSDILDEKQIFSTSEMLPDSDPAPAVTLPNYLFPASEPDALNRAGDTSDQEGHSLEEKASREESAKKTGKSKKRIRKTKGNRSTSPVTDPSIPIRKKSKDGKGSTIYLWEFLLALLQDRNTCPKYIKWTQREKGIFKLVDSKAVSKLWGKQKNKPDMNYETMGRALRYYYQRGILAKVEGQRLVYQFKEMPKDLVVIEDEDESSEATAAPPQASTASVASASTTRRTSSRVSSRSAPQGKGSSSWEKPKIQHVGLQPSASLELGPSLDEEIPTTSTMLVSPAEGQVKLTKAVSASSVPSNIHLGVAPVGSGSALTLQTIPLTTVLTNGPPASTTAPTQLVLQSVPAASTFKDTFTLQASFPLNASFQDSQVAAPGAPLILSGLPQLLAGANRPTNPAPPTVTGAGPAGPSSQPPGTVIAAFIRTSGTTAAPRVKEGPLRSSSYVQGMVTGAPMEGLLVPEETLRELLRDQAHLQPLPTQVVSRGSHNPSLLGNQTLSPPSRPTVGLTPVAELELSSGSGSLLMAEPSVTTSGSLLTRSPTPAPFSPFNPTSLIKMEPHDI
# Summary of the method: as §1
# [15] = biological target: T9, ELK4 (Homo sapiens, UniProt P28324-2 1-405); settings: protein: recombinant; tags: N-terminal GST; dsDNA, one strand shown
# T9 sequence: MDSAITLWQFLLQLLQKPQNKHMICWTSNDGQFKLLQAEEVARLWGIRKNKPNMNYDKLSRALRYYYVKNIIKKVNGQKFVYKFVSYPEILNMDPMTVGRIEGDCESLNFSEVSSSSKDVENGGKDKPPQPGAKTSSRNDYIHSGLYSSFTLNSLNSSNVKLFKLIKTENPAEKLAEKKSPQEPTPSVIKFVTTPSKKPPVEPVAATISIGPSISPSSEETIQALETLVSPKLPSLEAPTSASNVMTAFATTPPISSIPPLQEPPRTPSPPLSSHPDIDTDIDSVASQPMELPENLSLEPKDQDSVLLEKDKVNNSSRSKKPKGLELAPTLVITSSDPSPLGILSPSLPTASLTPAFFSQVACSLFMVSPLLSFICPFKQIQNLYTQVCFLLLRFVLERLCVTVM
# Summary of the method: as §1
# [16] = biological target: T10, ETV2 (Homo sapiens, UniProt O00321 1-342); settings: protein: recombinant; tags: N-terminal GST; dsDNA, one strand shown
# T10 sequence: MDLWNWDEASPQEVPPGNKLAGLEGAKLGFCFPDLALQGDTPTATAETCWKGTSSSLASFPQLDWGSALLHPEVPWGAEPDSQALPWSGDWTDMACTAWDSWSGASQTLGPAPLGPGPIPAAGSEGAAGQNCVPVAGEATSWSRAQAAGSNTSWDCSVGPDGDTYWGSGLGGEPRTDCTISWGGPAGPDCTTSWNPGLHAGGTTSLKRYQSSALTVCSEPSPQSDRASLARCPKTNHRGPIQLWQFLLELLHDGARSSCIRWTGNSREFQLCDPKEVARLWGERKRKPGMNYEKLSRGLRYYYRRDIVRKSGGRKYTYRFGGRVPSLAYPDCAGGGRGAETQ
# Summary of the method: as §1
# [17] = biological target: T11, ELF3 (Homo sapiens, UniProt P78545 1-371); settings: protein: recombinant; tags: N-terminal GST; dsDNA, one strand shown
# T11 sequence: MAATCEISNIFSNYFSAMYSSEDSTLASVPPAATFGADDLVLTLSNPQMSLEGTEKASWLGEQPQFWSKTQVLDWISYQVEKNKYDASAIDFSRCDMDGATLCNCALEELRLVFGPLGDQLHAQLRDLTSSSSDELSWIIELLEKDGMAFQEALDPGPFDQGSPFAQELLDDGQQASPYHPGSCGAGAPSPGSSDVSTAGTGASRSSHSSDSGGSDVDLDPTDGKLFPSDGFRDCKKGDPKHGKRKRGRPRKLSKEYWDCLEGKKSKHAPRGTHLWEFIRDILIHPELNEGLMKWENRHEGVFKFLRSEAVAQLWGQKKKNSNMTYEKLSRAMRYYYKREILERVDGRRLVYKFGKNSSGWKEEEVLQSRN
# Summary of the method: as §1
# [18] = biological target: ETV1 (Homo sapiens, UniProt P50549 1-477); settings: protein: recombinant; tags: N-terminal GST; dsDNA, one strand shown
# Chain of ETV1 (P50549 whole entry): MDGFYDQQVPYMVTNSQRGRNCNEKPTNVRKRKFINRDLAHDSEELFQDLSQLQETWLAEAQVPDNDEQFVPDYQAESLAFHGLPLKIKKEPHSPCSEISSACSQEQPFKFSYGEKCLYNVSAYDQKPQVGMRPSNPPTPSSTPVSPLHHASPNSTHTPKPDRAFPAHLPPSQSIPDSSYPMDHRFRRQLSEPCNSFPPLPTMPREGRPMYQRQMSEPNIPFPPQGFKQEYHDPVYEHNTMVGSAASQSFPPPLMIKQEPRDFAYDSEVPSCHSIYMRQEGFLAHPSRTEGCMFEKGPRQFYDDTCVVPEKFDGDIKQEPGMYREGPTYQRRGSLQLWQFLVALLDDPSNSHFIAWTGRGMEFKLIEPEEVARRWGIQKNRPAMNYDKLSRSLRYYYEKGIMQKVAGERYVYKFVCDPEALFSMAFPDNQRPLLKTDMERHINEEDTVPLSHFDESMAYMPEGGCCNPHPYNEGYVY
# Summary of the method: as §1
sequence,measurement,setting,value
GAAGTA,binding signal,[1],"1.88 fold enrichment (6-mer frequency, TF over GST control)"
same,binding signal,[2],"2.23 fold enrichment (6-mer frequency, TF over GST control)"
same,binding signal,[3],"1.68 fold enrichment (6-mer frequency, TF over GST control)"
same,binding signal,[4],"2.03 fold enrichment (6-mer frequency, TF over GST control)"
same,binding signal,[5],"1.84 fold enrichment (6-mer frequency, TF over GST control)"
same,binding signal,[6],"2.13 fold enrichment (6-mer frequency, TF over GST control)"
same,binding signal,[7],"2.32 fold enrichment (6-mer frequency, TF over GST control)"
same,binding signal,[8],"1.95 fold enrichment (6-mer frequency, TF over GST control)"
same,binding signal,[9],"2.1 fold enrichment (6-mer frequency, TF over GST control)"
same,binding signal,[10],"2.05 fold enrichment (6-mer frequency, TF over GST control)"
same,binding signal,[11],"2.16 fold enrichment (6-mer frequency, TF over GST control)"
same,binding signal,[12],"1.02 fold enrichment (6-mer frequency, TF over GST control)"
same,binding signal,[13],"2.19 fold enrichment (6-mer frequency, TF over GST control)"
same,binding signal,[14],"1.74 fold enrichment (6-mer frequency, TF over GST control)"
same,binding signal,[15],"1.71 fold enrichment (6-mer frequency, TF over GST control)"
same,binding signal,[16],"1.89 fold enrichment (6-mer frequency, TF over GST control)"
same,binding signal,[17],"2.08 fold enrichment (6-mer frequency, TF over GST control)"
same,binding signal,[18],"2.11 fold enrichment (6-mer frequency, TF over GST control)"
